These results are taken from PubChem BioAssay.

The source made the active and inactive calls.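 Rule for the calls: active = inhibition above the hit cutoff set in the earlier primary screen (cut at about 27% in these data); inactive = the rest.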

Sequence of Protein phosphatase methylesterase 1 (Homo sapiens) (Q9Y570 whole entry, looked up): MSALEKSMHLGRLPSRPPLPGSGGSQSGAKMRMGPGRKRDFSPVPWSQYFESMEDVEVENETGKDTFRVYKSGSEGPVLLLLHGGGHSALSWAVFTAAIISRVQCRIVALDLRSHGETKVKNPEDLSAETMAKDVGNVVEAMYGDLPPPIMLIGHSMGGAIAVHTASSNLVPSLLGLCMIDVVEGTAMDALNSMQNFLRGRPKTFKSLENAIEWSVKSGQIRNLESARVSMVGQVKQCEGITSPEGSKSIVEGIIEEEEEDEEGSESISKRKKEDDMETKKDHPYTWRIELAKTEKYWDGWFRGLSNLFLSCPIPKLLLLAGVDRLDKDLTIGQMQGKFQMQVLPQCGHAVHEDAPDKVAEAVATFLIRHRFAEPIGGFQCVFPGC

The experiment has as its target Protein phosphatase methylesterase 1 (Homo sapiens) (UniProt Q9Y570). The experiment is described as follows: PME-1 inhibitor activity retest, confirmation, biochemical, fluorescence polarization, FP-Rh probe, triplicate (AID 2171).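 Note: 0% = enzyme with DMSO and 100% = wells lacking PME-1.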 Particulars: recombinant PME-1, FP-Rh probe fluorescence polarization; at 5.9 µM; hits give high values. A general note: Fluorescence polarisation rises when a labelled molecule tumbles more slowly, as on binding a larger partner.
As for `O=c1ccc2ccc(Oc3ccc([N+](=O)[O-])cc3[N+](=O)[O-])cc2o1`, the inhibition (commonly the change of the read-out against control, counted positive when it falls) was 25.6% (inactive).
On to `Cc1ccc(-c2nc(Nc3ccccc3)n[nH]2)cc1`, for which the inhibition is 48.5% (active).
The figure for `CCOc1ccc(NC(C(=O)Nc2cccc(C(C)=O)c2)c2ccccc2)cc1` (stereo not given) is 33.5% (active).
Turning to `Nc1ccc2nc3c(=O)n(CCc4ccccc4)c(=O)[nH]c3nc2c1`, the inhibition was 51.2% (active).
The figure for `CC(C)NC(=S)N=Nc1c(O)[nH]c2ccc(C(C)C)cc12` is 34.8% (active); for `Fc1cccc2sc(Nc3nc4cc5c(cc4s3)OCO5)nc12` it is 76.3% (active).
In the case of `Cc1ccc(-c2csc(-c3c[nH]c4ccccc34)n2)cc1`, the inhibition is 11.1% (inactive).
`Cc1ncc(CO)c(/C=N/NC(=S)Nc2ccc(Cl)c(Cl)c2)c1O`: the inhibition was 6.06% (inactive).
As for `COc1cc(OC)cc(C(=O)Oc2ccc(/C=N/Nc3nc4ccccc4s3)cc2OC)c1`, the inhibition was 24.3% (inactive).
Consider `CCOC(=O)N1CC=C2C(C#N)=C(N)C(C#N)(C#N)[C@H](c3ccccc3OCC)[C@H]2C1`, for which the inhibition is 90.5% (active).
For the molecule `O=C(Nc1ccc(-c2csc(Nc3ccc(Cl)cc3)n2)cc1)c1cccc(C(F)(F)F)c1`, the inhibition is -1.3% (inactive).
Turning to `Brc1ccc(-c2ccc(C3Nc4cccc5cccc(c45)N3)o2)cc1`, the inhibition is 24.1% (inactive).
Under `COCCN=c1scc(-c2cc(OC)c(OC)c(OC)c2)n1/N=C/c1c(C)[nH]c2ccccc12` stands 18.7% (inactive); under `CCCCC(=O)NC(c1ccccc1Cl)c1c(O)ccc2ccccc12` (stereo not given), 32.1% (active); under `O=C1c2cccc3c(O)ccc(c23)C(=O)N1c1ccc(Cl)cc1`, 28.3% (active).
In the case of `N#C/C(=C(\O)c1cc(Cl)sc1Cl)c1nc2ccccc2[nH]1`, the inhibition is 21.8% (inactive).
As for `Cc1cc(N/N=C/c2ccc(O)cc2O)nc(-c2ccccc2O)n1`, the inhibition is 39.8% (active).
The figure for `Cc1nn(-c2ccc(Br)cc2)c(=O)c2ccccc12` is 4.4% (inactive); for `O=S(=O)(c1cccs1)N1CN(Cc2ccco2)c2nc3ccccc3nc21` it is 13.4% (inactive).
Turning to `CCOC(=O)c1ccc(NC(=O)Nc2ccc3c4c(cccc24)C(=O)N3CC)cc1`, the inhibition was 16.2% (inactive).
Under `Cc1c(C(=O)O)cccc1-c1ccc(/C=N/Nc2ccc(Br)cc2)o1` stands 39.6% (active); under `CCN(CC)c1nc2c3c(nc4c(c3c1C#N)CC(=O)N4c1ccc(Cl)cc1)NC(C)=N2`, 9.8% (inactive); under `CC(=O)Cc1cc(O)c2ccccc2c1OC(=O)c1ccc(Br)cc1`, 24.8% (inactive).
`CCOC(=O)C(C)On1c(-c2ccccc2)nc2ccc([N+](=O)[O-])cc21` (stereo not given): the inhibition was 34.2% (active).
For `CCOC(=O)c1c2c3c(cccc3n(C)c1=O)C(=O)c1ccccc1-2`, the inhibition was 21% (inactive).
The figure for `CS(=O)(=O)N1N=C(c2ccccc2)CC1c1ccc2c(c1)OCO2` (stereo not given) is -54.8% (inactive); for `O=C(N/N=C/c1c[nH]c2ccccc12)c1cc(-c2cccc3ccccc23)n[nH]1` it is 2.43% (inactive).
Turning to `C=CCOc1c(OC)cc(/C=N/Nc2cccc(C(=O)O)c2)c(Br)c1Br`, the inhibition is 44.5% (active).
As for `Cc1ccc(N=Cc2nc(/C=C/c3cccc([N+](=O)[O-])c3)oc2O)cc1`, the inhibition is 30.2% (active).
For the molecule `Oc1ccc(C2Nc3cccc4cccc(c34)N2)c(O)c1`, the inhibition is 21.4% (inactive).
The figure for `O=c1[nH]c(N/N=C\c2ccc3c(c2)OCO3)nc2ccccc12` is 24.6% (inactive); for `Cc1ccc(C(=O)O)cc1N1C(=O)c2cccc3c([N+](=O)[O-])ccc(c23)C1=O` it is 38.7% (active); for `COc1ccc(/C(C)=C2/SC(=S)N(CCC(=O)O)C2=O)cc1` it is 4.27% (inactive).
As to `COc1ccc(/C=C2\Sc3ccc(C(=O)N4CCN(Cc5ccccc5)CC4)cc3N(C)C2=O)cc1OC`, the inhibition was 46.9% (active).
Turning to `O=C1/C(=C/Nc2ccc3c(c2)OCO3)CCc2ccccc21`, the inhibition was 19.5% (inactive).
For the molecule `O=S(=O)(Nc1cc2nc3ccccc3nc2n1Cc1ccccc1)c1ccc(Cl)cc1`, the inhibition was 42.4% (active).
The figure for `Cc1cccc(C)c1NS(=O)(=O)c1ccc(NC(=O)c2ccc(Cl)c([N+](=O)[O-])c2)cc1` is -96.3% (inactive).
On to `CCCOc1ccc(C2Nc3cccc4cccc(c34)N2)cc1`, for which the inhibition is 38.3% (active).
With `Cc1ccc(S(=O)(=O)Oc2cccc(/C=N/Nc3ccc(C(=O)O)cc3)c2)cc1`, the inhibition is 94% (active).
Turning to `COc1ccc2nc(N3C(=O)/C(=C/c4ccccc4)NC3=S)sc2c1`, the inhibition is 43.3% (active).
